DAGLB inh = diacylglycerol lipase beta (human) inhibition; Q8NCG7; HEK293T DAGLB membrane lysate, EnzChek fluorogenic substrate; inhibition, % at 5.17 µM; 340,000 tested, 0.059% active; in the data active = inhibition above about 34%
Target sequence (Q8NCG7 whole entry, looked up): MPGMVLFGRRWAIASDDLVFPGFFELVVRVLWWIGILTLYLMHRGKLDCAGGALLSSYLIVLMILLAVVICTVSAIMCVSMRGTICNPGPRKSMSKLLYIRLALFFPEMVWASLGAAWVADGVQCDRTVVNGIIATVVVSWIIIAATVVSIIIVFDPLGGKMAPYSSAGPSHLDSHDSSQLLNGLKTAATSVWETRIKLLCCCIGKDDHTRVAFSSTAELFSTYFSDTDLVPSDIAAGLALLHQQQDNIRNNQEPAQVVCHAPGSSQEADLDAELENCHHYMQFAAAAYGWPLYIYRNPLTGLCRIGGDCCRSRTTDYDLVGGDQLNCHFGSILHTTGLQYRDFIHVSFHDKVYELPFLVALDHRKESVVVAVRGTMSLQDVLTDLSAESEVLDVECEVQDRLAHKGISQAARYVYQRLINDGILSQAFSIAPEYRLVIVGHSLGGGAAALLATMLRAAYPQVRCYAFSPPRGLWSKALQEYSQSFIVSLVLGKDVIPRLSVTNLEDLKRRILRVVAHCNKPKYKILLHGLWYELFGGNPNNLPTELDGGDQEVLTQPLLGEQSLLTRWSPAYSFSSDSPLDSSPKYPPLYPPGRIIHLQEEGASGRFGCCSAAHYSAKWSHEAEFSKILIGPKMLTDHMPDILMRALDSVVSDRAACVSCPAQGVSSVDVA
ANO1 activ = mouse TMEM16A channel activation, primary screen. Q8BHY3. HEK293 TMEM16A/YFP-H148Q/I152L, iodide quench fluorescence; stronger effect = lower value. B-score at 10 µM. 340,000 tested, 0.3% active. AID 623877;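 active = fluorescence-ratio B-score plate-corrected deviation score at least 3 library SD below zero, with starting fluorescence score within 5 deviations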;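 note: channel opened by trigger with iodide after compound preincubation; score built on the fluorescence ratio of max minus min over baseline; more negative score means more quench and so TMEM16A activation or potentiation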
iPSC survival up = enhancers of human iPSC single-cell survival. hiPSC single-cell survival, ATPlite luminescence; 100% = ROCK inhibitor wells, 0% = DMSO. survival enhancement, % at 20 µM. 360,000 tested, 0.044% active. AID 602274; in the data active = survival enhancement above about 18%;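 note: cells exposed to compounds for 16 hours before the ATP read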
ABCB6 inh MLPCN = human ABCB6 transporter inhibition | Q9NP58 | AID 602162 | K562-ABCB6 porphyrin accumulation, flow cytometry, 1 h; stronger effect = lower value | 360,000 tested, 0.19% active | fluorescence ratio to DMSO, % at 10 µM;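 active = fluorescence ratio to DMSO below 75%, the collection mean minus 3 SD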;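 note: signal is porphyrin accumulated inside mitochondria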
ANO1 block = mouse TMEM16A channel inhibition, primary screen | Q8BHY3 | HEK293 TMEM16A/YFP iodide influx fluorescence, ionomycin | normalized B-score (activity score, 25-100; higher = stronger inhibition) at 10 µM | 310,000 tested, 1.2% active | AID 588511;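 active = ratio plate-corrected score three or more library SD toward inhibition, starting fluorescence score within five deviations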;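 note: score derived from kinetic fluorescence span divided by baseline fluorescence per well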
Each line names hits and unclear results; the compound was inactive in the other large screens. This is a sample that favours compounds with a hit; in the whole collection about 1.5% have one here.

COc1ccc(-c2oc3c(c2C#CCCCCO)C(OCCO)CC3)cc1 (stereo unspecified)	none (no result: DAGLB inh, ANO1 activ, ANO1 block)
O=C(O)C(C(O)c1ccccc1)[n+]1ccccc1 (stereo unspecified)	ANO1 activ -20.2
O=C(O)C(Cc1ccccc1)N1C(=O)C2C3CCC(C3)C2C1=O (stereo unspecified)	none (no result: ANO1 activ, ANO1 block)
CCOC(=O)c1ccccc1NC(=O)COC(=O)C(CC)Oc1ccccc1 (stereo unspecified)	none (no result: ANO1 activ, ANO1 block)
O=C(Nc1nc(-c2ccco2)c(-c2ccco2)s1)C1CC(=O)N(c2ccc3c(c2)OCCO3)C1 (stereo unspecified)	ANO1 activ -6.2
CC(=O)Oc1cccc2c1C(=O)c1c(OC(C)=O)cc(C(=O)O)cc1C2=O	none
Cc1c(N2C(=O)/C(=C/c3ccc(N(C)C)cc3)N(C)C2=S)c(=O)n(-c2ccccc2)n1C	ANO1 activ -7.97 (no result: ANO1 block)
N#C/C(=C(/O)CSc1nnc(Cc2cccs2)n1C1CCCCC1)c1nc2ccccc2[nH]1	none
Cc1ccc(-n2ncc3c(NCc4cccnc4)ncnc32)cc1C	ANO1 block 25
C#CCOCCOCCOCCNc1nc(N2CCN(C(=O)CCCCCCCCCCNC(=O)Cn3cc(C[C@@H](C)O)nn3)CC2)nc(N2CCN(C(=O)CCCCCCCCCCNC(=O)[C@@H]([C@H](C)CC)n3cc(CCCCCN)nn3)CC2)n1	ANO1 block 25
Cc1ccc(S(=O)(=O)Nc2nc3ccccc3s2)cc1	none
Cc1cnc(CNC(=O)CC2C(=O)NCCN2Cc2cccc(F)c2F)cn1 (stereo unspecified)	none
COC(=O)c1cc(C(=O)OC)cc(N2C(=O)CC(Sc3nc(C)cc(C)n3)C2=O)c1 (stereo unspecified)	ANO1 activ -18
COc1ccc(CNC(=O)C2CCN(C(=O)c3csc(Nc4ccc(C)cc4)n3)CC2)cc1	none
Cc1ccc(SCC(=O)Nc2cc([N+](=O)[O-])ccc2O)cc1	ANO1 block 25
COc1ccc(CCNC(=O)COc2ccc(S(=O)(=O)NC3CCCCC3)cc2Cl)cc1	ANO1 block 100
CCCc1nc2ccc(Br)cn2c1Cc1ccccc1OC	none (no result: DAGLB inh, ANO1 activ, ANO1 block)
Cc1onc(-c2ccccc2Cl)c1C(=O)Nc1cccc2cccnc12	ANO1 block 100
O=c1c(/C=N\NS(=O)(=O)c2ccccc2)coc2ccc(Cl)cc12	ANO1 block 100
Nc1ccc2c(c1)C(=O)C(=O)c1ccccc1-2	ANO1 block 25
CC(=O)c1c(C)[nH]c(C(=O)CSc2ncnc3sc(-c4ccccc4)cc23)c1C	ANO1 block 25
COc1nc(SC)nc(Cl)c1Cc1ccc(OC(C)C)cc1	none
CCN(CC)S(=O)(=O)c1cc(C)ccc1NC(=S)Nc1cccnc1	ANO1 block 25
O=C(Cn1cc(C(F)(F)F)ccc1=O)N1CCc2ccccc2C1	none (no result: ANO1 block)
C=CCNC(=O)COC(=O)c1ccc(Cl)c(S(N)(=O)=O)c1	ANO1 activ -29
O=C(CSCc1c(Cl)cccc1Cl)NN=C1CCCC1	ANO1 activ -29
CCC(OC(=O)c1nsc(Cl)c1Cl)C(=O)NCC1CCCO1 (stereo unspecified)	none
Cc1cc(C)cc(OCc2ccc(C(=O)O)o2)c1	none
O=C(Nc1nc2ccccc2n1CCN1CCCCC1)C1CCCCC1	ANO1 block 25
O=C(NCCc1ccccc1)N1c2ccccc2Sc2ccccc21	ANO1 block 100
O=C(Nc1ccc2[nH]ncc2c1)C1CCC1	none
O=C(NCC1CCCO1)c1ccccc1-c1nc(-c2ccc(F)cc2)no1 (stereo unspecified)	ANO1 block 100
Cc1cccnc1C(NC(=O)C1CCN(Cc2cn(C)c3ccccc23)CC1)c1ccc(Cl)cc1 (stereo unspecified)	none (no result: DAGLB inh, ANO1 activ, ANO1 block)
c1ccc(-c2csc3nnc(SCc4ccc5c(c4)OCCO5)n23)cc1	ANO1 block 25
CN(CC(=O)Nc1cc(S(=O)(=O)N2CCCCCC2)ccc1Cl)Cc1ccc2c(c1)OCO2	ANO1 activ -13.5 (no result: ANO1 block)
Cc1ccc(S(=O)(=O)N2CCN(C(=O)CCOc3cc(C)ccc3C)CC2)cc1	ANO1 activ -43.9 (no result: ANO1 block)
CC(C)c1ccc(OCc2ccc(C(=O)N3CCN(c4ccccn4)CC3)cc2)cc1	ANO1 block 100
COC(=O)C1(C(=O)OC)C2C(=O)C3C(C21)C3(C(=O)OC(C)(C)C)C(=O)OC(C)(C)C (stereo unspecified)	none (no result: ANO1 activ, ANO1 block)
CC(C)(C)C(=O)Oc1cccc(Nc2ncnc3ccccc23)c1	ANO1 block 25
COc1cccc(CN(Cc2ccco2)C(c2ccc(F)cc2)c2nnnn2C(C)(C)C)c1 (stereo unspecified)	ANO1 activ -25.6
CC(C)(C)n1nnnc1C(c1cccnc1)N(Cc1ccccc1)Cc1ccco1 (stereo unspecified)	none
CC(C)(C)Cc1nnc(NC(=O)CCC2CCCCC2)s1	none
Cc1ccc(OCC(=O)NNC(=O)C(C)Sc2ncnc3sc(C)c(C)c23)cc1 (stereo unspecified)	ANO1 block 100
CN(C(=O)C1CCCCC1)C1CCS(=O)(=O)C1 (stereo unspecified)	none
CCCSc1nc2sc3c(c2c(=O)[nH]1)CCN(Cc1ccccc1)C3	ANO1 activ -5.6
CC1(C(=O)NS(=O)(=O)c2cccc(C#N)c2)CCN1C(=O)Cc1ccc(-c2ccccc2)cc1 (stereo unspecified)	none (no result: DAGLB inh, ANO1 activ, ANO1 block)
COc1ccccc1CC(=O)Nc1nc(-c2ccc(F)c(F)c2)cs1	none
N#CC(c1ccc(N)cc1)C(CC(=O)c1ccccc1)c1ccccc1 (stereo unspecified)	none (no result: ANO1 activ, ANO1 block)
O=C(Nc1nnc(SCc2ccccc2Cl)s1)C1COc2ccccc2O1 (stereo unspecified)	ANO1 block 25
CCN(CC(=O)Nc1c(F)cccc1F)C(=O)CCCc1cccs1	ANO1 activ -39.3 (no result: ANO1 block)
Cc1ccccc1C(=O)N1CCC(C(=O)Nc2nc3ccc(F)cc3s2)CC1	ANO1 block 25
CSCC(C)N1CCC(Oc2cccc(C(=O)NCc3ccccn3)c2)CC1 (stereo unspecified)	none
COc1ccc(-c2noc(-c3ccccc3C(=O)NCC3CCCO3)n2)cc1 (stereo unspecified)	none
COc1ccc(Nc2nc(CC(C)=O)ns2)cc1	ANO1 activ -16
COc1cc(/C=C/C(=O)OCC(=O)NC2CCS(=O)(=O)C2)ccc1OC(F)F (stereo unspecified)	none (no result: ANO1 block)
CCOC(=O)C1CCCN(S(=O)(=O)c2cc(C(=O)OC)n(C)c2)C1 (stereo unspecified)	none
Cc1cc(=O)oc2cc(OCC(O)CN3CCN(c4ccccc4)CC3)ccc12 (stereo unspecified)	none
CCOc1ccc(CCNC(=O)CCC(=O)N2CCOc3ccc(C)cc32)cc1OCC	ANO1 activ -14
Cn1c(=O)[nH]c2c(c1=O)CCO2	none (no result: ANO1 block)
CCc1ccc(/C=C2\SC(=S)N(CCCC(=O)Nc3ccccc3C(=O)O)C2=O)cc1	ANO1 block 100
Cc1ccc(NC(=O)CSc2nn(-c3ccccc3)c(=S)s2)cc1S(=O)(=O)N(C)C	ANO1 block 25

Screening results from PubChem BioAssay.
